# TDP1 cell CPT – DT40-hTDP1 cell growth loss with CPT; chicken DT40 Tdp1-/-;hTDP1 cells + 20 nM CPT, ATP luminescence, 48 h; Potency, µM (series often up to 46.2 µM), for inactives: at the top dose activity change, negative = growth inhibition, most hits filed as inhibitors; 12% of 420,000 active; AID 686979; further: potency means the concentration at half of the fitted maximal effect; nearly all actives have a fitted effect of over 55% in size
#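 Chicken DT40 Tdp1-/- cells complemented with human TDP1, 400 cells/well, exposed to compounds plus 20 nM camptothecin for at least 48 h at 37 C; viability read as ATP content by CellTiter-Glo luminescence.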
# IL-1B inflam inh – inflammasome signaling inhibition, IL-1 beta readout | 4.7% of 360,000 active | THP-1 LPS/ATP IL-1B secretion, AlphaLISA, 16 h; hits give low values | activity change, % at 57.5 µM; in the data active means activity change below about -50%; inconclusive means mostly about -30% to -49%
#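 THP-1 cells pretreated 1 hr with compounds (up to 57.5 uM final), then stimulated with LPS (250 ng/mL final) plus ATP (1.25 mM final); secreted IL-1B measured by AlphaLISA after 16 hr, decreased signal indicating inhibition.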
# Six1-Eya2 blk – Six1/Eya2 interaction inhibition; Q15475+O00167; AlphaScreen GST-Six1/His-Eya2 binding, biochemical; hits give low values; activity change, % (test concentration not listed); 0.56% of 360,000 active; in the data active means activity change below about -65%; inconclusive means mostly about -30% to -63%
# Target sequence (O00167 whole entry, looked up): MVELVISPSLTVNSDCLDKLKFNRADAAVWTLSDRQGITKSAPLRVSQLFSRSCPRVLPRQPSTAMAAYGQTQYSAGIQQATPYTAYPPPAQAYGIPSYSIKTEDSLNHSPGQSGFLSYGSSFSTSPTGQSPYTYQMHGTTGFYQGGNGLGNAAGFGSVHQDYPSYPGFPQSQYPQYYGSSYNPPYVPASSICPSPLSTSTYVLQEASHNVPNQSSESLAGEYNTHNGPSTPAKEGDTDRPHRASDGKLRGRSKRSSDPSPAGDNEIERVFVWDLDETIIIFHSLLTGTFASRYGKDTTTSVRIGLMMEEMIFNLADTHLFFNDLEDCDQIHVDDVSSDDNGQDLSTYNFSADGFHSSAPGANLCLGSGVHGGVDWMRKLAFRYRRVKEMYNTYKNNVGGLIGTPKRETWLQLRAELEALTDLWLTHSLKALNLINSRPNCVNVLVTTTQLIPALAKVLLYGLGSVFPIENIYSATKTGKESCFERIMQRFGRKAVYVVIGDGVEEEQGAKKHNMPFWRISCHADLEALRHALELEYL
# Target sequence (Q15475 whole entry, looked up): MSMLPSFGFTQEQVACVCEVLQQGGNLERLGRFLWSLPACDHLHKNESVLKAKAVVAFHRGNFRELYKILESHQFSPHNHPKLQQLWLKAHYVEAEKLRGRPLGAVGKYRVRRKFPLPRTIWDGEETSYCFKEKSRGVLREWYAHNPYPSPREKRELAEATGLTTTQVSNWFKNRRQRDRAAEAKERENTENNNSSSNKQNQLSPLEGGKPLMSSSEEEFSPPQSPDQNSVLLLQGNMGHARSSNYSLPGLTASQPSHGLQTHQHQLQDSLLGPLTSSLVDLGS
#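 AlphaScreen with GST-Six1 and His-Eya2 (5X mix: 250 nM and 500 nM), glutathione donor and nickel acceptor beads; buffer 50 mM Tris pH 8.0, 300 mM NaCl, 1 mM TCEP; 1 h at 37 C in the dark.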
# DT40 TDP1 no CPT – qHTS for Inhibitors of human tyrosyl-DNA phosphodiesterase 1 (TDP1): qHTS in cells in absence of CPT; DT40 Tdp1-/- hTDP1 cells, no CPT, ATP luminescence, 48 h; Potency, µM (top dose mostly 46.2 µM), for the others: top-dose activity change, negative = growth inhibition, usual class: inhibitors; 15% of 420,000 active; AID 686978, 2013; further: potency means the concentration at half of the fitted maximal effect; nearly all actives have a fitted effect of over 55% in size
#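 A cellular qHTS used chicken DT40 cells lacking endogenous Tdp1 but carrying stably transfected human TDP1. Compounds were applied without camptothecin, and cell growth kinetics were judged by ATP-dependent luminescence after ≥48 hr.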
# CtBP-E1A inh – CtBP/E1A binding inhibition. AlphaScreen GST-E1A/His-CtBP binding, 1536-well; hits give low values. 0.49% of 340,000 active. activity change, % (test concentration not listed); in the data active means activity change below about -65%; inconclusive means mostly about -30% to -63%
#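 Steps: dispense buffer (Tris pH 8.0, NaCl 300 mM, TCEP 1 mM, BSA, Tween 20); add 5X protein mix (GST-E1A, His-CtBP, 125 nM each); pin 23 nL compound; 2 h at 37 °C, dark; add 5X beads (50 ug/mL); 1 h; read.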
# TDP1 inh – TDP1 (human) enzyme inhibition. Q9NUW8. recombinant TDP1, AlphaScreen DNA substrate cleavage. Potency, µM (series often up to 130 µM), for the others: at the highest dose activity change, negative = inhibition, usual class: inhibitors. 0.28% of 350,000 active; further: potency means the concentration at half of the fitted maximal effect; nearly all actives have a fitted effect of over 40% in size
#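 Compounds were preincubated with Tdp1 (1 nM final) for 15 min at room temperature before substrate (15 nM final) started a 5 min reaction; beads (10 ug/ml final) were then added for 10 min before AlphaScreen detection.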
# Numbers without * were called inactive; ? = inconclusive; . = no result given; [ ] = remark or other dose. This is a sample that favours compounds with a hit; in the whole collection about 18% have one here. Unless noted, the call rests on the fitted dose curve; in most records, active means well fitted curve in the direction sought with a large enough effect; inconclusive means small, poorly fitted or top-dose-only effect, or another doubt; inactive means no such curve, though single readings can be large; an effect the other way counts as inactive or inconclusive. On the % scale 0 is the no-effect control and ±100 the full control effect.
SMILES,TDP1 cell CPT,IL-1B inflam inh,Six1-Eya2 blk,DT40 TDP1 no CPT,CtBP-E1A inh,TDP1 inh
CCOc1ccc(Cn2c(-c3ccc(OCC)c(OC)c3)nc3ccccc32)cc1OC,-6%,.,.,-19%,.,-6%
COC(=O)c1c(N2C(=O)CC(Sc3ccccc3C(=O)O)C2=O)sc(C)c1C (configuration not stated),?,-8,-2,?,-3,-1%
CC(=O)Nc1ccc(S(=O)(=O)NC2=C(N3CCN(c4ccc(F)cc4)CC3)C(=O)c3ccccc3C2=O)cc1,10µM*,-7,-79*,16µM*,-78*,15%
Cc1cccc(CN2CCSCC2)c1,29%,31,0,21%,0,.
COc1ccc(C(=O)CC(=O)C(=O)Nc2ccc(C)c(C)c2)cc1,21µM*,3,-13,21µM*,0,.
CCn1c(SCc2ccc(F)cc2Cl)nnc1-c1nonc1NC(C)=O,16µM*,.,.,18µM*,.,3%
C=Cc1ccc(Cn2c(SCC(=O)N3CCN(c4ccc(F)cc4)CC3)nc3ccccc32)cc1,23µM*,.,.,?,.,-4%
COc1ccc(S(=O)(=O)N(C)C)cc1NC(=O)c1ccc2c(c1)OCCO2,-22%,-57*,-7,-25%,-20,2%
O=c1cc(-c2cc(O)c(O)c(O)c2)oc2cc(O)cc(O)c12,?,.,.,?,.,11%
Brc1ccc2c(c1)CNc1c(ncnc1N1CCOCC1)O2,16µM*,-12,-4,?,-2,6%
COc1cccc(C(=O)N2CCN(S(=O)(=O)Cc3ccccc3)CC2)c1,-26%,15,-12,-15%,-4,-4%
CC(=O)c1cccc(NC(=O)/C(=C\c2ccco2)NC(=O)c2ccco2)c1,3%,9,-1,-7%,-2,0%
CCn1c(CNC(=O)c2ccccc2Br)nnc1SCC(=O)NC1=NCCS1,2%,4,-1,?,4,.
O=C(Nc1ccc2c(c1)OCO2)Nc1ccccc1F,9.2µM*,?,1,5.8µM*,-1,2%
CCCCn1c(SCC(=O)NC2CC2)nnc1-c1ccncc1,4%,4,-2,0%,4,1%[0.0935 µM]
O=C(NCc1cccc(F)c1)c1ccc(-n2cnc3cccnc32)cc1,?,.,.,?,.,3%
CN(Cc1ccccc1)C1=CC(=[N+]2CCCC2)CC(C)(C)C1,0.33µM*,-52*,15,0.23µM*,-16,5%
COc1ccccc1N1CCN(C(=O)c2sc3nc(-c4ccc(F)cc4)cn3c2C)CC1,23µM*,?,-2,16µM*,-21,7%
O=C(CN1C(=O)C2CC=C(Cl)CC2C1=O)N1CCOCC1 (configuration not stated),-2%,13,0,7%,5,3%[56.1 µM]
COc1ccc(CCCC(=O)N/N=C/c2cccc(OC)c2O)cc1C,1.8µM*,73,-18,1.6µM*,-21,-3%
CCN(CC(=O)NCc1cccs1)C(=O)COc1cccc(C(F)(F)F)c1,-26%,11,1,-1%,1,0%
Cc1ccccc1NC(=O)c1cc(S(=O)(=O)N2CCOCC2)cn1C,-2%,-3,1,7%,4,.
O=C(c1ccc2c(Cl)c3c(nc2c1)CCCC3)N1CCC(N2CCCCC2)CC1,?,-69*,7,?,13,0%
FC(F)(F)c1cccc(N2CCN(C(=S)NC3CCCC3)CC2)c1,?,-57*,0,16µM*,6,3%
CNC[C@H]1Oc2cc(Br)ccc2S(=O)(=O)N([C@H](C)CO)C[C@H]1C,-11%,-17,3,-7%,-9,.

# Screening results deposited in PubChem by National Center for Advancing Translational Sciences (NCATS).
